TRHR ag = TRH receptor (human) agonism; P34981; TRHR cells, calcium flux fluo-8, FDSS agonist mode; activation, % at 2 µM; 0.18% of 360,000 active; AID 493084
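TRHR-expressing cells loaded with fluo-8 calcium dye; 23 nL library compound pin-transferred, kinetic FDSS fluorescence (Ex 480/Em 530) recorded about 180 s for agonist-induced calcium release, before a 10 nM TRH EC20 addition for potentiator mode.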
TRHR PAM = allosteric enhancers of human TRH receptor. P34981. enhancement, % at 2 µM. AID 493056. TRHR cells, fluo-8 calcium fluorescence, EC20 TRH enhancement. 0.66% of 360,000 active; in the data active = enhancement above about 30%
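TRHR-expressing cells loaded with fluo-8 calcium dye were read kinetically (ex 480/em 530) during compound addition, then stimulated with an EC20 of TRH (10 nM final). Enhancement of the Gq-mediated intracellular calcium response was scored.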
D1 PAM = human D1 dopamine receptor positive modulation. 0.036% of 360,000 active. HEK293 TREx D1 cells, calcium flux, dopamine EC20 potentiation. potentiation, % at 10 µM. AID 504651; in the data active = potentiation above about 30%
Target sequence (P21728 whole entry, looked up): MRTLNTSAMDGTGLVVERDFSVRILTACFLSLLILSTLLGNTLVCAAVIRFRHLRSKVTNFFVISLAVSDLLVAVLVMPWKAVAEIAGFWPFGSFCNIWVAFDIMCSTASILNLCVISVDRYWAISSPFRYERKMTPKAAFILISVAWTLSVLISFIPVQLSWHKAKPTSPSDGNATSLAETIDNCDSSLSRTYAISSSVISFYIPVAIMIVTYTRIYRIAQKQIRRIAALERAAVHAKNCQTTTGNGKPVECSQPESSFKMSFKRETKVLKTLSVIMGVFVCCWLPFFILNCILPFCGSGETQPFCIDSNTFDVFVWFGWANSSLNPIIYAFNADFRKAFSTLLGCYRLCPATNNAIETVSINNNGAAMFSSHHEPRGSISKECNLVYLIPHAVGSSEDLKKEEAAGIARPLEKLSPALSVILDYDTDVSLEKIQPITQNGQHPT
D1 antagonist = human D1 dopamine receptor antagonism; P21728; HEK293 TREx D1 cells, calcium flux, dopamine EC80; hits give low values; activity change, negative = inhibition, % at 10 µM; 3.2% of 360,000 active; AID 504652; in the data active = activity change below about -30%
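Tetracycline-induced HEK293 Trex D1 cells, force-coupled to calcium, dye-loaded; compounds added and read 180 s, then EC80 dopamine added and calcium flux tracked kinetically another 180 s.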
D1 ag = activates the human D1 dopamine receptor; P21728; HEK293 T-REx D1 cells, calcium flux, agonist mode; activation, % at 2 µM; 1% of 360,000 active; AID 504660
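Agonism was scored from calcium flux recorded over 180 s (1 read/s) after pintool compound addition, following a 10-cycle baseline. Cells were inducible force-coupled HEK293 TREx D1, plated overnight at 30 C and loaded with no-wash calcium dye.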
Hits are given with their value; – = inactive; · = not tested or not shown; ! = not confirmed by another sample. Shown are actives, neighbours in structure and some others; about 4.7% of the full set was active somewhere. Cut-off read from the data, not from the text of the source, unless noted: active = activation above about 30%; inactive = the rest.

SMILES	TRHR ag	TRHR PAM	D1 PAM	D1 antagonist	D1 ag
O=C(Nc1nc2ccccc2s1)c1ccc(S(=O)(=O)N2CCCC2)cc1	–	–	–	-46	–
COc1ccc(Cl)cc1NC(=O)NCc1ccc2c(c1)OCO2	–	–	–	-32.7	–
CN1CCN(c2ccc(NC(=O)c3ccc(C(F)(F)F)cc3)cn2)CC1	–	–	–	-41	–
Cc1ccccc1C(=O)N=c1ccn(-c2nc3ccccc3nc2NS(=O)(=O)c2ccc(F)cc2)cc1	–	–	–	–	70
Cc1onc(-c2c(F)cccc2Cl)c1C(=O)Nc1c(C)n(C)n(-c2ccccc2)c1=O	–	–	–	–	–
O=C(Nc1cccc(C(F)(F)F)c1)Oc1ccc(Cl)c2cccnc12	–	–	–	–	33.7
Cc1cc(C)c(NC(=O)c2cc3c(=O)n4ccccc4nc3n2C)c(C)c1	–	–	–	–	–
COc1ccccc1NC(=O)C1CCCN(S(=O)(=O)c2c(C)noc2C)C1 (configuration not stated)	–	–	–	–	–
Cc1ccc(CSC2=Nc3ccccc3C3=NC(CC(=O)NCc4ccc5c(c4)OCO5)C(=O)N23)cc1 (configuration not stated)	–	–	–	-61	–
Nc1c(C(=O)C2CC2)sc2nc(-c3cccs3)cc(C(F)(F)F)c12	53	–	–	–	173
COc1ccc(CNC(=O)CCS(=O)(=O)c2cc(Br)cc3c2N(C(=O)C2CC2)CC3)cc1	–	–	–	–	–
O=S(=O)(c1ccccc1)N1CCSC1c1ccco1 (configuration not stated)	–	34	–	-44	–
CCCN1CCc2c(sc(NC(=O)c3ccc(S(=O)(=O)N4CCN(C(=O)OCC)CC4)cc3)c2C(N)=O)C1	–	–	–	–	–
CCC12CN3CC(C)(CN(C1)C3c1c[nH]c3ccc(OC)cc13)C2=O (configuration not stated)	–	–	–	–	–
COc1ccc(S(=O)(=O)N(CC(=O)Nc2ccc(Br)cc2)Cc2ccccc2)cc1	–	–	–	–	–
CCc1cccc(-n2nnc(-c3nsc(NC(=O)c4cccs4)n3)c2C)c1	–	–	–	–	–
Cn1cc([N+](=O)[O-])c(C(=O)Nc2nc(-c3ccc(Cl)cc3)cs2)n1	–	–	–	-48	–
CCCC(=O)OCCNc1cc(Sc2nccn2C)c2nonc2c1[N+](=O)[O-]	–	–	–	-32	–
O=C(c1ccc2c(c1)N(Cc1cccc(Cl)c1)C(=O)c1ccccc1S2(=O)=O)N1CCC(Cc2ccccc2)CC1	–	–	–	-34	–
COc1ccc(C(=O)CSc2nnc(Cn3cnc4ccccc43)o2)cc1	–	–	–	-34	–
NC(=O)c1c(NC(=O)c2ccccc2)sc2c1CCN(Cc1ccccc1)C2	52.6	–	–	–	216.0
Cc1nc(-c2cccc(NC(=O)COc3ccc(Cl)cc3)c2)cs1	–	–	–	-44	–
CCOC(=O)c1c(C)[nH]c(C)c1S(=O)(=O)N1CCC(C(=O)Nc2ccc(F)cc2F)CC1	–	–	–	–	–
Cc1ccc(NC(=O)N2CCN3CCCCC3C2)cc1C (configuration not stated)	–	–	–	-35.5	–
CCOc1ccc(C(=O)c2cn(CC(=O)Nc3cc(OC)cc(OC)c3)c3ccc(F)cc3c2=O)cc1	–	–	–	–	–
SMILES	TRHR ag	TRHR PAM	D1 PAM	D1 antagonist	D1 ag
O=C(c1ccc2c(c1)OCCO2)N(Cc1cccnc1)c1nc2c(F)cccc2s1	–	–	–	–	–
O=C1C2C(c3ccccc3)=NN(c3ccccc3)C2C(=O)N1c1ccccc1 (configuration not stated)	–	–	–	–	–
Cc1cc(C=C(C#N)C#N)c(C)n1-c1ccccc1	–	–	–	–	–
CCN(CC)C(=O)Cn1c(=O)n(-c2ccc(Cl)cc2)c(=O)c2c3c(sc21)CCC3	–	–	–	–	–
Fc1ccc(C(CCNCc2ccccn2)c2ccc(Cl)cc2)cc1 (configuration not stated)	–	–	–	–	67
CCCc1cc(=O)[nH]c(SCC(=O)c2[nH]c(C)c(C(=O)OCC)c2C)n1	–	31	–	–	–
Cc1nn(C)c(C)c1/C=N/NC(=O)C(C)(C)Oc1ccc(Cl)cc1	–	–	–	-38	–
COc1ccc(Sc2ncnc3onc(C)c23)cc1	–	–	–	-42.5	–
COc1ccc(CNC(=O)CCc2c(C)nn(-c3ccc(N4CCCCC4)nn3)c2C)cc1	–	–	–	–	–
O=C1COc2cc(S(=O)(=O)CCC(=O)N3CCN(c4cccc(Cl)c4)CC3)c(Cl)cc2N1	–	–	–	–	–
CCCn1nnnc1-c1ccc(Cl)cc1	–	–	–	–	–
Cc1cc(C)c(NC(=O)CN2CCN(C)CC2)c(C)c1	–	32	·	–	–
COc1cc2[nH]c(=O)n(CCCCCC(=O)N3CCN(c4ccc(Cl)cc4)CC3)c(=O)c2cc1OC	–	–	–	–	–
O=C(N/N=C/c1ccc(O)cc1)c1cc(-c2ccccc2)nc2ccccc12	–	–	–	–	–
CC1CC(C)CN(CCOCCSc2ccccc2)C1 (configuration not stated)	–	–	–	-38.5	–
Cn1c(CNC(=O)CSc2n[nH]c(-c3ccccc3)n2)nc2ccccc21	–	–	–	–	–
CCc1cc2c(NCC3CCCO3)ncnc2s1 (configuration not stated)	–	–	–	–	–
CC(C)CC(=O)Nc1nc2nc(-c3ccccc3)cc(=O)n2[nH]1	–	–	–	–	–
CN(C)C(=O)Nc1ccccc1CC[N+](=O)[O-]	–	–	–	–	–
CN(C)CCNC(=O)C1CCN(c2nc3ccccc3[nH]2)CC1	–	–	–	–	–
CCCN(C(=O)Cn1c(=O)oc2cc(Cl)ccc21)c1ccc(C(C)C)cc1	–	–	–	–	–
CCOc1ccc(-c2nc(CSCC(=O)NCc3ccco3)c(C)o2)cc1	–	–	–	-37.3	–
CN(C)S(=O)(=O)Oc1ccc(C(=O)Nc2cccc(Cl)c2)cc1	–	–	–	-47	–
Cc1ccc(C(=O)/C=C\C(=O)c2ccc(C)cc2)cc1	–	–	–	-38	–
COCCCN1CC(=O)N2C(c3cccc(OC)c3OC)c3[nH]c4ccccc4c3C[C@H]2C1=O (some centres not stated)	–	–	–	–	–
SMILES	TRHR ag	TRHR PAM	D1 PAM	D1 antagonist	D1 ag
COc1ccccc1Oc1ccc2c(c1)C(=O)N(c1cccc(O)c1)C2=O	–	–	–	–	–
COC(=O)c1ccccc1NC(=O)CN1CCC(C(=O)c2ccc3c(c2)OCCO3)CC1	–	–	–	-32	–
COc1ccc(-n2ncc3c2ncn2nc(Cc4ccccc4)nc32)cc1	–	–	–	-34	–
COc1ccc(C(=O)N2CCN(c3ccccc3OC)CC2)cc1	–	–	–	–	–
COc1ccc(N2C3=[N+](CC2(C)O)c2ccccc2CC3)cc1 (configuration not stated)	–	–	–	-89	–
CNc1nc(N)nc(-c2cc(Cl)ccc2OC)n1	–	–	–	-30.1	–
COc1ccc(C(=O)N2CCCCCC2)cc1OC1CCN(C(C)=O)CC1	–	–	–	-67	–

Compound activity (PubChem BioAssay)
